# According to ChEMBL document CHEMBL3988442, “University of Dundee, Small-Polar-MMV Screening Library” (2021):
# Species on record: Homo sapiens
# Assay: To identify inhibition of the IFN signalling (Jak-Stat) pathway via expression of an eGFP reporter gene under the control of an IFN-stimulated response element (ISRE) containing MxA promoter.
# Format: functional
# Set-up: scale not given: direction of the effect not stated beside the values
# Conditions: 30 µM
row,SMILES,Percent Effect [%]
1,CC(C)NC(=O)Cn1cc(-c2ccccc2)cn1,-2.22
2,Cc1nn(C)c(C)c1C1COCCN1C(=O)c1ccccc1 (stereo not given),7.76
3,O=C(N1CCCO1)[C@@]12CCO[C@@H]1CCN(C1CCCCC1)C2,-2.54
4,CC(C(=O)NCc1ccc(N2CCNC(=O)C2)cc1)n1cncn1 (stereo not given),14.6
5,Cn1cc(CCNC(=O)NCc2nnc3n2CCC3)cn1,4.78
6,CO[C@H]1CN(Cc2cccc(C#N)c2)[C@@H]2COC[C@H]12,-21.7
7,CC(NC(=O)c1nc(=O)[nH][nH]1)c1ccc(OCC2CC2)c(F)c1 (stereo not given),4.1
8,c1ccc(-c2noc(CN3CCC(c4ccn[nH]4)CC3)n2)cc1,-10.4
9,Cc1csc(N2CCN(C(=O)CCn3cncn3)CC2)n1,-0.236
10,Cc1cc(C2CCCN(C(=O)c3cnn(C)c3)C2)ccn1 (stereo not given),-13.7
11,CCN(CC)CCNC(=O)c1cnc(C(C)(C)C)s1,0.408
12,CCC(=O)Nc1nnc(CCOc2cccc(OC)c2)s1,7.09
13,CCCn1[nH]cc/c1=N\C(=O)CN1CCCC1c1c(C)nn(C)c1C (stereo not given),-0.266
14,O=C(c1ccnnc1)N1C[C@H](Oc2cccnc2)[C@H]2OCCC[C@H]21,-14.6
15,COc1ccc(CN2CCC(O)CC2)c(OC)c1,13.4
16,CS(=O)(=O)Cc1cccc(C(=O)NCC2Cc3ccccc3O2)c1 (stereo not given),-3.29
17,O=C(CCc1cccs1)N1CCCCC1Cn1cccn1 (stereo not given),1.69
18,CCOc1ccccc1OC1CCN(C(=O)c2ccc(=O)[nH]n2)CC1,6.53
19,CN(C)CCNC(=O)c1ccc(OC2CCN(S(C)(=O)=O)CC2)c(Cl)c1,-5.52
20,N#Cc1ccc(C(=O)N2CCn3c(Cn4cccn4)cnc3C2)cc1,-6.78

row,SMILES,Percent Effect [%]
1,Cn1ccc(C(=O)NC2CCC23CCN(C(=O)c2ccncc2)CC3)c1 (stereo not given),3.03
2,CNC(=O)[C@H]1C[C@H]2OCC[C@H]2N(Cc2cccc3ccccc23)C1,-0.999
3,COc1ccc(OCCCN2CCOC(Cn3cccn3)C2)cc1 (stereo not given),28.6
4,Cc1nc2ccccc2nc1CN1CCCC1c1c(C)nn(C)c1C (stereo not given),3.07
5,CCN(Cc1cccc(Cl)c1)Cc1nc2c(cnn2C)c(=O)[nH]1,-5.75
6,O=C(CN1CCCC1Cn1cncn1)NCCOc1cccc(F)c1 (stereo not given),-2.63
7,COc1ccc(CCN2CCN(C(=O)c3scnc3C)CC2)cc1,-22.1
8,O=C(c1ccnnc1)N1C[C@@H](OCC2CCCC2)[C@H]2OCCC[C@H]21,-12.9
9,CCc1ccc(CCC(=O)N2CCOCC2c2ncon2)cc1 (stereo not given),13.7
10,CC(C)CN(C)c1ccc(C(=O)N2CCCC2c2cnn(C)c2)cn1 (stereo not given),11.2
11,COc1ccc(CNCC(C)Oc2ccccn2)cc1Br (stereo not given),3.97
12,CCc1nc(C2CCCN2CC(=O)Nc2c(C)nn(C)c2C)no1 (stereo not given),10.6
13,Cn1c(Cn2cccn2)nnc1C1CCCN(c2ccncc2)C1 (stereo not given),11.9
14,CN(C)C(=O)N1CCC2(CCCN(Cc3cnn(C)c3)C2)C1 (stereo not given),-3.73
15,O=C(C1=CCCC1)N1CCC[C@]2(C[C@@H](Oc3ncccc3F)CO2)C1,23.5
16,Cn1ccc(C(=O)NC2CCC23CCN(C(=O)N2CCCC2)CC3)c1 (stereo not given),-7.3
17,Cc1cc(C)c2nc(CN3CCOC(CCO)C3)cc(O)c2c1 (stereo not given),-6.99
18,CNS(=O)(=O)c1ccc(C(=O)NC2CCc3nc(C)cn3C2)o1 (stereo not given),-11.5
19,O=C(CN1CCC(C(=O)c2cc(F)ccc2F)CC1)NC1CCCC1,26.2
20,Cc1ncsc1CCC(=O)NCc1cc2n(n1)CCN(C(=O)N(C)C)C2,6.29

# Target: T1, Tyrosyl-tRNA synthetase, putative (Trypanosoma cruzi (strain CL Brener)) (UniProt Q4DSP6)
# T1 sequence (whole entry): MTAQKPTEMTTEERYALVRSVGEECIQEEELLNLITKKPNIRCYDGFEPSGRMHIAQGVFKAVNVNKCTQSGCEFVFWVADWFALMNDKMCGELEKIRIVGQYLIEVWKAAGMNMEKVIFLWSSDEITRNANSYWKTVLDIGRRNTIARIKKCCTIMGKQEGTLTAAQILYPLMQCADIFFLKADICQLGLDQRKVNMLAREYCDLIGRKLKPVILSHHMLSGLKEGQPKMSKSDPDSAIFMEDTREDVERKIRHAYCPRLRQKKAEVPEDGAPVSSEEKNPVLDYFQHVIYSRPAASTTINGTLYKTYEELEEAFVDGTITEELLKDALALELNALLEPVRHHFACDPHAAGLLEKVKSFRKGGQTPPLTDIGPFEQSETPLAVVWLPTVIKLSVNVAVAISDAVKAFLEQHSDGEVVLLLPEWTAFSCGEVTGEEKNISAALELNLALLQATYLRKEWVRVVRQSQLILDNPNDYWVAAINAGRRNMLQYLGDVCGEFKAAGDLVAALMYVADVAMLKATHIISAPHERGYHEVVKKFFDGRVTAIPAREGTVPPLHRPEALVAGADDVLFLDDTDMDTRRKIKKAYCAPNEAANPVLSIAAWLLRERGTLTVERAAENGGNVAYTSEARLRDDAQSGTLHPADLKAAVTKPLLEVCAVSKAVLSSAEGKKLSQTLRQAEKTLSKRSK
# Assay: Trypanosoma cruzi tyrosyl tRNA synthetase (TcYRS) _High Tyrosine SOP; further: in the data most compounds retested in dose-response had high values
# Format: functional
# Set-up: scale not given: direction of the effect not stated beside the values
# Conditions: 30 µM
row,SMILES,Percent Effect [%]
1,CC(C)NC(=O)Cn1cc(-c2ccccc2)cn1,4.17
2,Cc1nn(C)c(C)c1C1COCCN1C(=O)c1ccccc1 (stereo not given),2.91
3,O=C(N1CCCO1)[C@@]12CCO[C@@H]1CCN(C1CCCCC1)C2,-105
4,CC(C(=O)NCc1ccc(N2CCNC(=O)C2)cc1)n1cncn1 (stereo not given),5.83
5,Cn1cc(CCNC(=O)NCc2nnc3n2CCC3)cn1,1.48
6,CO[C@H]1CN(Cc2cccc(C#N)c2)[C@@H]2COC[C@H]12,5.21
7,CC(NC(=O)c1nc(=O)[nH][nH]1)c1ccc(OCC2CC2)c(F)c1 (stereo not given),5.32
8,c1ccc(-c2noc(CN3CCC(c4ccn[nH]4)CC3)n2)cc1,4.76
9,Cc1csc(N2CCN(C(=O)CCn3cncn3)CC2)n1,8.37
10,Cc1cc(C2CCCN(C(=O)c3cnn(C)c3)C2)ccn1 (stereo not given),8.6
11,CCN(CC)CCNC(=O)c1cnc(C(C)(C)C)s1,0.493
12,CCC(=O)Nc1nnc(CCOc2cccc(OC)c2)s1,0
13,CCCn1[nH]cc/c1=N\C(=O)CN1CCCC1c1c(C)nn(C)c1C (stereo not given),3.45
14,O=C(c1ccnnc1)N1C[C@H](Oc2cccnc2)[C@H]2OCCC[C@H]21,11.9
15,COc1ccc(CN2CCC(O)CC2)c(OC)c1,2.65
16,CS(=O)(=O)Cc1cccc(C(=O)NCC2Cc3ccccc3O2)c1 (stereo not given),2.15
17,O=C(CCc1cccs1)N1CCCCC1Cn1cccn1 (stereo not given),5.71
18,CCOc1ccccc1OC1CCN(C(=O)c2ccc(=O)[nH]n2)CC1,5.39
19,CN(C)CCNC(=O)c1ccc(OC2CCN(S(C)(=O)=O)CC2)c(Cl)c1,7.53
20,N#Cc1ccc(C(=O)N2CCn3c(Cn4cccn4)cnc3C2)cc1,2.08

row,SMILES,Percent Effect [%]
1,Cn1ccc(C(=O)NC2CCC23CCN(C(=O)c2ccncc2)CC3)c1 (stereo not given),5.21
2,CNC(=O)[C@H]1C[C@H]2OCC[C@H]2N(Cc2cccc3ccccc23)C1,3.17
3,COc1ccc(OCCCN2CCOC(Cn3cccn3)C2)cc1 (stereo not given),1.04
4,Cc1nc2ccccc2nc1CN1CCCC1c1c(C)nn(C)c1C (stereo not given),5.21
5,CCN(Cc1cccc(Cl)c1)Cc1nc2c(cnn2C)c(=O)[nH]1,3.81
6,O=C(CN1CCCC1Cn1cncn1)NCCOc1cccc(F)c1 (stereo not given),0.493
7,COc1ccc(CCN2CCN(C(=O)c3scnc3C)CC2)cc1,6.38
8,O=C(c1ccnnc1)N1C[C@@H](OCC2CCCC2)[C@H]2OCCC[C@H]21,12.9
9,CCc1ccc(CCC(=O)N2CCOCC2c2ncon2)cc1 (stereo not given),-0.99
10,CC(C)CN(C)c1ccc(C(=O)N2CCCC2c2cnn(C)c2)cn1 (stereo not given),7.39
11,COc1ccc(CNCC(C)Oc2ccccn2)cc1Br (stereo not given),11.6
12,CCc1nc(C2CCCN2CC(=O)Nc2c(C)nn(C)c2C)no1 (stereo not given),1.07
13,Cn1c(Cn2cccn2)nnc1C1CCCN(c2ccncc2)C1 (stereo not given),6.88
14,CN(C)C(=O)N1CCC2(CCCN(Cc3cnn(C)c3)C2)C1 (stereo not given),1.08
15,O=C(C1=CCCC1)N1CCC[C@]2(C[C@@H](Oc3ncccc3F)CO2)C1,5.21
16,Cn1ccc(C(=O)NC2CCC23CCN(C(=O)N2CCCC2)CC3)c1 (stereo not given),6.49
17,Cc1cc(C)c2nc(CN3CCOC(CCO)C3)cc(O)c2c1 (stereo not given),4.76
18,CNS(=O)(=O)c1ccc(C(=O)NC2CCc3nc(C)cn3C2)o1 (stereo not given),3.43
19,O=C(CN1CCC(C(=O)c2cc(F)ccc2F)CC1)NC1CCCC1,1.06
20,Cc1ncsc1CCC(=O)NCc1cc2n(n1)CCN(C(=O)N(C)C)C2,3.16
